The results in this text go back to PubChem BioAssay AID1030 (National Center for Advancing Translational Sciences (NCATS), 2008).

Among all 220,000 compounds or so, about 16,000 (7.3%) were called active. Where a call stands in place of a potency, no number is given. Not shown: some 25% with an inconclusive outcome. Calls come from the whole dose curve; as a rule, active = well fitted inhibition curve with a large enough effect (not every such curve was filed as active); inconclusive = small, poorly fitted or top-dose-only effect, or another doubt; inactive = no such curve, though single readings can be large or run the other way. The sample as a whole holds a higher share of actives than the screen did.
Potency is the fitted concentration of half-maximal effect.

For the assay, the target named is Aldehyde dehydrogenase 1A1 (Homo sapiens) (UniProt P00352). Description: qHTS Assay for Inhibitors of Aldehyde Dehydrogenase 1 (ALDH1A1). The note with it: Purified ALDH1A1, NADH fluorescence, propionaldehyde substrate; series mostly up to 75.3 µM. Background: In qHTS, concentration-response curves come from the screen itself.
Sequence of Aldehyde dehydrogenase 1A1 (Homo sapiens) (P00352 whole entry, looked up): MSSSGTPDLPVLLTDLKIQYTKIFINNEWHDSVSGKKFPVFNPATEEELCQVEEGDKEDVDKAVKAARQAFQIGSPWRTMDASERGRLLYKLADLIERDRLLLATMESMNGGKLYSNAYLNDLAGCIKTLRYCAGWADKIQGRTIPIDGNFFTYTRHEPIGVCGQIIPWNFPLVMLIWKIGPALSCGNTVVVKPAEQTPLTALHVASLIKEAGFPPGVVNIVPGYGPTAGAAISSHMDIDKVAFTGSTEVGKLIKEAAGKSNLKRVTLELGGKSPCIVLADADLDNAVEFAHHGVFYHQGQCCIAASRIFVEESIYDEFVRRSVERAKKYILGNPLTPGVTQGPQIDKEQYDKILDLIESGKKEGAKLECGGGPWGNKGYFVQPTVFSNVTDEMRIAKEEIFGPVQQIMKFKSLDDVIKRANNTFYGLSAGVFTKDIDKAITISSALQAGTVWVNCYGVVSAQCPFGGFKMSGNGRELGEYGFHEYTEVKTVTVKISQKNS
As to `CN(C(=O)CC(NC(=O)c1ccccc1)(c1ccccc1)c1ccccc1)c1ccccc1`, the Potency entry is “inactive”. With `Cn1c(SCC(=O)Nc2ccc(Br)cc2F)nnc1-c1ccco1` the entry was “inactive”.

Take `COc1ccc2c(CN3CCN(S(=O)(=O)c4cccs4)CC3)cc(=O)oc2c1`: the Potency was 14.1 µM (active). Regarding `Cc1ccc(C2=N/C(=C\c3ccc(OS(=O)(=O)c4ccc(C)cc4)cc3)C(=O)O2)cc1`, the Potency was 25.1 µM (active). With `CC1CN(S(=O)(=O)c2ccc(C(=O)NN3CCN(C)CC3)cc2)CC(C)O1` (configuration not stated), the Potency result was “inactive”. The result for `Cc1ccc(C(=O)OC(C)CN2CCOCC2)cc1` (configuration not stated) reads “inactive”; that for `C=CCN(CC=C)S(=O)(=O)c1ccc(C(=O)Nc2sc3c(c2C(N)=O)CCCCC3)cc1`, 3.16 µM (active).

Consider `Cc1ccc(C(=O)Cc2nnc(C)s2)cc1`, for which the Potency result is “inactive”. The result for `O=C(Nc1ccccc1)c1ccc2c(c1)OCO2` reads “inactive”; that for `Nc1nc2c(ncn2[C@@H]2O[C@H](COP(=O)(O)OP(=O)(O)OP(=O)(O)O)[C@@H](O)C2O)c(=O)[nH]1` (some centres not stated), “inactive”. With `CSc1ccc(CNCCN2CCOCC2)cc1` the entry was “inactive”; with `O=C1c2ccccc2C(=O)N1CCC(O)C[N+](=O)[O-]` (configuration not stated), 22.4 µM (active). The result for `CCn1c(SCC(=O)Nc2ccc3c(c2)OCCO3)nc2c(c1=O)SC(C)C2` (configuration not stated) reads “inactive”; that for `O=C(Nc1ccc(Br)cn1)c1ccc([N+](=O)[O-])cc1Cl`, “inactive”; that for `O=C(NCc1ccc(F)cc1)C(c1ccccc1)N(C(=O)c1csnn1)C1CC1` (configuration not stated), “inactive”. Regarding `Cc1ccccc1CC1(CO)CCCN(C(=O)c2cc(-c3ccccc3)no2)C1` (configuration not stated), the Potency entry was “inactive”. With `C/C(=N\OC(=O)c1ccccc1)c1c(C)nc2cc(C)ccn12` the entry was “inactive”.

Consider `CC(C)OC(=O)CN1C(=O)c2ccccc2C1=O`, for which the Potency entry was “inactive”. With `COC(=O)/C=C\C(=O)Nc1cccc([N+](=O)[O-])c1`, the Potency was 0.178 µM (active). Consider `CCSc1nc(C)nc2c1oc1ccccc12`, for which the Potency result is “inactive”. On to `COc1cccc(CN(C)CC(=O)NCc2ccccc2Cl)c1OC`, for which the Potency result was “inactive”. With `CCOC(=O)c1sc(NC(=O)CSc2nc(C)cc(C(F)(F)F)n2)c(C#N)c1C` the figure was 2.24 µM (active); with `CCCCC/C=C\C/C=C\CCCCCCCCCC(=O)O`, “inactive”. In the case of `O=S(=O)(NCC1CCCO1)c1ccc2ccccc2c1` (configuration not stated), the Potency result was “inactive”. Turning to `Cc1[nH]c2ccccc2c1CCN(Cc1cccs1)C(=S)NC(C)(C)C`, the Potency result is “inactive”. With `Cc1ccc(NC(=S)N(CCCN2CCCC2)Cc2cccn2Cc2ccc(Cl)cc2)cc1` the entry was “inactive”. The result for `CCC(=O)Nc1sc(C(=O)Nc2ccccc2)c(C)c1C(=O)OC` reads “inactive”; that for `CCOc1cccc(C(=O)Nc2cnn(Cc3ccccc3)c2)c1`, 3.98 µM (active); that for `CCOC(=O)CNC(=O)CSc1nnc(-c2cccc(OC)c2)n1CC`, “inactive”. With `O=C(c1ccc(C(F)(F)F)cc1)C1CCCN(C(=O)c2csnn2)C1` (configuration not stated) the entry was “inactive”.

In the case of `O=C(O)CSc1nccc2ccccc12`, the Potency result was “inactive”. On to `CCOC(=O)CSc1nnc(-c2ccc([N+](=O)[O-])cc2)o1`, for which the Potency entry was “inactive”.
